Data as given in PubChem BioAssay AID651953 (The Scripps Research Institute Molecular Screening Center, 2012).
The whole screen tested about 2,400 compounds, of which about 430 (18%) were called active. Cut-off read from the data, not from the text of the source: active = activation above about 12%; inactive = the rest. These entries were drawn from the full list.

assay: calcium activation in Ga16-expressing cells, counter-screen for TAAR1 antagonist project, cell-based, fluorescence (AID 651953); settings: agonist counterscreen, at 3 µM, active compounds read high;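 note: 0% = vehicle wells and 100% = saturating stimulus response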

Compound	activation
O=C(COC(=O)c1ccccc1SCC(=O)N1CCCC1)Nc1ccccc1OC(F)F	9.11% (inactive)
CC(C)Oc1cc(F)ccc1-c1cc(C(=O)Nc2ccc(F)cc2)[nH]n1	5.64% (inactive)
CCOc1ccc(NC(=O)N2CC=C(n3c(=O)[nH]c4ccccc43)CC2)cc1	8.85% (inactive)
COc1ccc(NC(=O)c2cc(-c3ccc(C)o3)nc3ccccc23)cc1	8.64% (inactive)
OC(c1ccccc1)(c1ccccc1)C1CCN(CCCOc2ccc(-c3ccsc3)cc2)CC1	17.6% (active)
COc1cc(OC)cc(C(=O)OCC(=O)Nc2sccc2C(N)=O)c1	13.5% (active)
O=C(Oc1ccc(-c2nnco2)cc1)c1ccc(F)c(S(=O)(=O)N2CCOCC2)c1	11.4% (inactive)
CC(=O)n1cc([C@H]2C=C(C(=O)N3CCOCC3)O[C@@H](OCc3ccc(CO)cc3)C2)c2ccccc21	8.38% (inactive)
O=C(Nc1ccc(-c2nnc(-c3ccccc3)o2)cc1)c1ccc(Br)o1	1.44% (inactive)
C=CCC[C@H](Cc1ccc(F)cc1)C(=O)OC[C@H](C)NC(=O)[C@H](CC=C)CC(=O)N(CCO)Cc1ccccc1	8.66% (inactive)
Cc1ccccc1NC(=O)Cc1nc(COC(=O)C(C)(C)Oc2ccc(Cl)cc2)cs1	7.78% (inactive)
O=C(NCc1ccc2c(c1)OCO2)c1c(-c2ccsc2)sc2ccccc12	3.18% (inactive)
O=C(N/N=C/c1ccc(Cl)c(Cl)c1)c1ccc2nc[nH]c2c1	7.7% (inactive)
O=c1[nH]c(CSc2ncc(-c3ccc(F)cc3)n2Cc2ccco2)nc2ccccc12	9.09% (inactive)
CSc1ncnc2c1ncn2CC(=O)C1CCC2C3CCC4=CC(=O)CCC4(C)C3CCC12C (stereo unspecified)	15.7% (active)
Cc1cccc(NC(=O)c2ccc(COc3ccccc3[N+](=O)[O-])o2)n1	4.04% (inactive)
O=C(O)c1ccc(NC(=O)c2cn(-c3ccccc3)nc2-c2ccc(Cl)cc2)cc1	3.12% (inactive)
CCN=C1SC(CC(=O)Nc2ccc(C)cc2)C(=O)N1CC (stereo unspecified)	9.6% (inactive)
CCCCNc1c(-c2cccc(Sc3ccc(OC)cc3)c2)nc2ccccn12	6.41% (inactive)
O=C(OCC(=O)N(CCc1ccccc1)Cc1ccccc1)c1ccccc1[N+](=O)[O-]	9.58% (inactive)
CNC(=O)c1ccsc1NC(=O)c1ccc(S(=O)(=O)N2CCc3ccccc32)cc1	9.94% (inactive)
O=C(COC(=O)c1c2c(nc3ccccc13)CCCC2)c1ccc(Br)s1	2.67% (inactive)
Fc1ccc(/C=N/Nc2nc(-c3cccnc3)nc3ccccc23)cc1	5.53% (inactive)
COc1cc2ccccc2cc1C(=O)Nc1ccc(NC(=O)c2cccs2)cc1	7.21% (inactive)
COc1ccc(-c2cc(C(=O)N(C)Cc3ccc(OC)c(OC)c3OC)c3ccccc3n2)cc1OC	7.43% (inactive)
C[C@H](NC(=O)c1nc[nH]c1C(=O)NCC(=O)OC(C)(C)C)C(=O)OCc1ccccc1	6.84% (inactive)

Compound	activation
Cc1ccc(SCc2c(C(=O)N/N=C/c3cccnc3)nnn2-c2nonc2N)cc1	17.4% (active)
Cc1cccc(C)c1NC(=O)CNC(=O)C1CCCC1	2.04% (inactive)
Cc1cc(Br)ccc1NC(=O)c1cnc(N2CCN(c3ccccn3)CC2)c2ccccc12	7.37% (inactive)
COc1ccc(C2=NOC(Cn3nc(C(=O)NCc4ccc5c(c4)OCO5)cc3-c3ccccc3)C2)cc1 (stereo unspecified)	7.98% (inactive)
COC(=O)c1sccc1NC(=O)c1cc(OC)c(OC)c(OC)c1	5.58% (inactive)
N#Cc1cccc(NC(=O)COC(=O)c2ccccc2C(=O)c2ccc(Cl)c([N+](=O)[O-])c2)c1	10.4% (inactive)
COc1ccc(CN(C)C(=O)c2cc(-c3ccc(C)cc3C)nc3ccccc23)c(OC)c1OC	11.6% (active)
COc1ccc(N(CC(=O)N/N=C/c2cccs2)S(=O)(=O)c2ccc(OC)c(OC)c2)cc1	8.47% (inactive)
C=CCC[C@@H](Cc1ccc(F)cc1)C(=O)O[C@H](CNC(=O)[C@H](CC=C)CC(=O)N(CCO)Cc1ccccc1)c1ccccc1	5.79% (inactive)
O=C(CN1CCCSc2ccccc21)N1CCN(S(=O)(=O)c2cccc(F)c2)CC1	8.97% (inactive)
CC(=O)Nc1ccc(NC(=O)COC(=O)C2CCC(C(C)(C)C)CC2)cc1 (stereo unspecified)	12.5% (active)
Cc1ccc2cccc(OCCCOc3ccccc3CO)c2n1	7.98% (inactive)
CCc1ccc2c(c1)NC(=O)C2(C)Cc1ccc(OC(F)(F)F)cc1 (stereo unspecified)	14.4% (active)
COc1ccc(CCNC2=C(Cl)C(=O)N(Cc3ccccc3)C2=O)cc1OC	10.4% (inactive)
COc1ccc(/C=C/C(=O)Nc2ccc(C34CC5CC(CC(O)(C5)C3)C4)cc2)cc1OC	11.4% (inactive)
CC(C)N(Cc1ccccc1)C(=O)COC(=O)c1ccccc1SCC(=O)N1CCCC1	8.17% (inactive)
O=C(CCc1ccccc1)Nc1cccc(-c2nnc(-c3ccco3)o2)c1	11% (inactive)
C[C@@H]1CN([C@@H](C)CO)S(=O)(=O)c2ccc(C#Cc3cccc(F)c3)cc2O[C@H]1CN(C)S(=O)(=O)c1cn(C)cn1	13.6% (active)
Cc1nn(-c2ccccc2)c(C)c1NC(=O)COC(=O)c1cc(Cl)ccc1O	11.4% (inactive)
COc1ccc(-c2cc(C(=O)N(C)Cc3ccccc3)c3ccccc3n2)cc1	4.97% (inactive)
Cc1ccc(NC(=O)c2ccc(CSc3ncnc4nc[nH]c34)cc2)c(C)c1	7.81% (inactive)
COc1ccc(-c2nn(-c3ccccc3)cc2C(=O)Nc2nccs2)cc1OC	7.16% (inactive)
CC(=O)c1ccccc1OCc1ccc(C(=O)c2ccccc2)cc1	6.62% (inactive)
Cc1onc(-c2c(F)cccc2Cl)c1C(=O)Nc1cccc(S(=O)(=O)N2CCCCC2)c1	9.53% (inactive)
CCOC(=O)C1C(c2ccc(OC)c(OC)c2)c2c([nH][nH]c2=O)CC1(C)O (stereo unspecified)	3.55% (inactive)
